Screens as filed in PubChem BioAssay.
Rows were chosen to be rich in hits. Some 8.1% of all compounds tested hit in one or more screens of this group.
PINK1 expr mod: PINK1 expression modulation; Potency, µM (series often up to 76.6 µM), without a hit: at the top dose activation (PINK1 increase), most hits filed as activators; AID 624263; PINK1 immunofluorescence, high-content cytometry, 24 h; hit rate 0.2% among 410,000; active means well fitted activation curve with a large enough effect; inconclusive means small, poorly fitted or top-dose-only effect; cell line not stated here; further: % of control where 0% means no effect; nearly all actives have a fitted effect of over 65% in size
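PINK1 protein level read as immunofluorescence by microplate cytometer in a fixed, stained stable cell line after 24 h exposure to five compound concentrations, with CCCP as control.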
Sfp PPTase inh: inhibitors of Bacillus subtilis Sfp phosphopantetheinyl transferase | Potency, µM, for inactives: largest response in the series, negative = inhibition, actives largely listed as inhibitors | Biochemical Sfp PPTase activity, qHTS | AID 1490 | hit rate 3.5% among 310,000 | Q9F4F7;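 further: the enzyme is Sfp with the accession as filed and its product quenches rhodamine fluorescence; 0% = enzyme reaction without inhibitor and -100% = no enzyme wells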
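With Hepes-Na pH 7.6 buffer containing 10 mM MgCl2, Sfp (15 nM) modified BHQ-2-YbbR (12.5 uM) using rhodamine-CoA (5 uM). Two reads 30 minutes apart at 525/598 nm yielded each well's rate.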
RORgamma inh: blocks mouse ROR gamma transcriptional activity | Potency, µM (titrated, usually from 53.6 µM), inactives show top-dose activity change, negative = inhibition, hits mostly inhibitors | AID 2551 | Drosophila S2 Gal4-RORgamma UAS-luciferase reporter, 20 h | hit rate 5.4% among 310,000; further: on the % scale 0 is the no-effect control and ±100 the full control effect; nearly all actives have a fitted effect of over 60% in size
Target sequence (P51450 whole entry, looked up, the tested form may be a part): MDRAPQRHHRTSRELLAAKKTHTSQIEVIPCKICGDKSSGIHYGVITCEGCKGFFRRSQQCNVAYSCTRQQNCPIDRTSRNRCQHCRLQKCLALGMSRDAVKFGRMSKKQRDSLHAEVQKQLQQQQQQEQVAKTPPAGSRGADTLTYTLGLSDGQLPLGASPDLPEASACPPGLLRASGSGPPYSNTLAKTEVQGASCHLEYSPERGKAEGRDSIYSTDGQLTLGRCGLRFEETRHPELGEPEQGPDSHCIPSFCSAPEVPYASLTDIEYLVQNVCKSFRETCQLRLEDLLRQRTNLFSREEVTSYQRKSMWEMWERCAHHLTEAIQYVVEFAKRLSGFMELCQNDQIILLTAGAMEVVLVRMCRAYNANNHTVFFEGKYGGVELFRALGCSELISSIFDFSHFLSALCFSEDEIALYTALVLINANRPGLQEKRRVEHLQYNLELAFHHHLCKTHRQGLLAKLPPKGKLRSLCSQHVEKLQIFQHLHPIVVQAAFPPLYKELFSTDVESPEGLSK
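Compounds are pin-transferred onto Drosophila Schneider cells expressing a copper-inducible Gal4–ROR gamma transactivation domain fusion. After 1 hr, copper sulfate is added to 700 uM final; luciferase is read 20 hr later.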
VP16 counter: counter-screen for ROR gamma inhibitors: Gal4-VP16 reporter | hit rate 3.5% among 310,000 | AID 2546 | Drosophila S2 Gal4-VP16 UAS-luciferase, luminescence, 20 h | Potency, µM (doses to about 53.6 µM), for the others: at the highest dose activity, negative = inhibition, most hits filed as inhibitors;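 further: Gal4-VP16 expression switched on by copper sulfate through the metallothionein promoter; on the % scale 0 is the no-effect control and ±100 the full control effect; nearly all actives have a fitted effect of over 50% in size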
Epigenetic derep: epigenetic control regulation, reporter derepression; murine LDR cells, GFP reporter derepression, 30 h; Potency, µM (titrated, usually from 53.9 µM), inactives show at the top dose GFP activation, most hits filed as activators; hit rate 0.2% among 280,000; AID 1865; further: % of control where 0% means no effect; nearly all actives have a fitted effect of over 60% in size
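GFP-positive cell count by laser-scanning cytometry (objects 20–120 um) after 30 h, 37 C compound exposure of murine LDR cells; reporter is CMV-GFP integrated at a silenced locus, inducible by HDAC or DNMT inhibitors.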
ClpP mod: qHTS Assay for Activators of ClpP | purified B. subtilis ClpP, FRET peptide cleavage, 20 min | ATP-dependent Clp protease proteolytic subunit (Bacillus subtilis (strain 168)), P80244 | hit rate 1.9% among 340,000 | Potency, µM (top dose mostly 57.5 µM), for inactives: at the top dose activity change, negative = active; active means well fitted falling curve with a large enough effect; inconclusive means small, poorly fitted or top-dose-only effect; inactive means no such curve, though single readings can be large or run the other way; further: the source files actives as falling curves though it sought activators and does not explain the sign; nearly all actives have a fitted effect of over 65% in size
Target sequence (P80244 whole entry, looked up): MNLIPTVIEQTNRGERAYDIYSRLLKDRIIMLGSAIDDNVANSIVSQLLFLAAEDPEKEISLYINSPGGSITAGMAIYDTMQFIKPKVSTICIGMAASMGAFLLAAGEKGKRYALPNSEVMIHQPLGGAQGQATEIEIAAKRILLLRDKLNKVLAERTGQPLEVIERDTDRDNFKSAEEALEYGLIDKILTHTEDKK
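Buffer: 100 mM Tris/HCl pH8, 100 mM KCl, 0.05% low protease BSA, 2.5% glycerol, 0.01% Tween-20. ClpP 10 microg/mL final; 20 min RT; delta FRET normalized to ADEP and DMSO controls.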
Active calls of the source: *; ? = inconclusive; . = no result given; ! = not confirmed by another sample; [ ] = dose if it differs, or a comment. Unless noted, the call rests on the fitted dose curve; in most records, active means well fitted curve in the direction sought with a large enough effect; inconclusive means small, poorly fitted or top-dose-only effect, or another doubt; inactive means no such curve, though single readings can be large; an effect the other way counts as inactive or inconclusive. Potency means the concentration at half of the fitted maximal effect.

SMILES | PINK1 expr mod | Sfp PPTase inh | RORgamma inh | VP16 counter | Epigenetic derep | ClpP mod
CCOC(=O)c1c(C)[nH]c(C)c1S(=O)(=O)N(C)CC(=O)Nc1ccc(CC)cc1 | 1.3% | . | . | . | -1.0% | 1.0%
Cc1cccc(N(CC(=O)NCCSCc2ccco2)S(=O)(=O)c2ccccc2)c1 | -0.6% | 56.2µM* | 43.9% | 23.6% | -1.4% | -2.1%
O=C(Nc1ccc(Cl)cc1)C1CCCN(S(=O)(=O)c2ccc3[nH]c(=O)ccc3c2)C1 (stereo not drawn) | 9.7% | . | . | . | 8.9% | -4.1%
O=c1[nH]c(/C=C\c2ccc(O)c(O)c2)nc(O)c1[N+](=O)[O-] | 1.0% | 44.7µM* | -7.3% | -6.1% | . | .
COc1cc(NC(=O)c2oc3c(c2C)-c2nn(Cc4cccc(Cl)c4)cc2CC3)cc(OC)c1 | 2.6% | . | . | . | 1.4% | 20µM*
CC(=O)c1ccc(NC(=S)Nc2ccn(Cc3ccc(Br)cc3)n2)cc1 | 5.7% | -4.7% | 15.8% | -17.9% | 0.1% | .
Cc1cccc(CNC(=O)c2cnn(-c3ncc(C)c(-c4ccc(F)cc4)n3)c2C)n1 | -0.3% | . | . | . | . | .
COC(=O)c1c(C)oc2ccc(N(C(=O)c3ccncc3)S(=O)(=O)c3cc(C)c(C)cc3C)cc12 | 4.6% | . | . | . | 2.6% | 1.1%
COc1ccc(-c2nn(-c3ccccc3)cc2/C=N/NC(=O)c2ccc3c(c2)OCO3)cc1 | . | 15.5% | 2.51µM* | -25.8% | 0.0% | .
CCN(CC)c1nc(N)c2c(N)nc3c(c2c1C#N)CC(c1ccccc1)O3 (stereo not drawn) | -0.9%[38.3 µM] | -9.3% | -2.1% | -16.6% | 2.2% | 28.2µM*
CC1=NN(C(N)=S)C(=O)C1N=Nc1c(C)n(C)n(-c2ccccc2)c1=O (stereo not drawn) | 1.3% | . | . | . | . | -0.1%
Nc1ccc(N(c2ccccc2)c2ccc(N)cc2)cc1 | ? | -13.2% | 30.8% | -12.6% | -1.1% | 35.5µM*
CCN1C(=O)C(CC(=O)NC)N(NC(=O)c2ccccc2)C1=S (stereo not drawn) | 0.6% | ? | -2.6% | -11.5% | -1.8% | 25.1µM*
CC(=O)c1c(N2CCN(c3ccc(F)cc3)CC2)nc(=S)n(Cc2ccccc2)c1C | 22.3% | -2.8% | ? | -27.2% | ? | 25.1µM*
COC(=O)C1CCN(c2nc(CN(C)C3CCOC3)nc3cc(OC)c(OC)cc23)CC1 (stereo not drawn) | 2.4% | . | . | . | . | .
COc1cc(OC)cc(C2=NC3(CCC(C)CC3)NC2=S)c1 (stereo not drawn) | 2.1% | 13.9% | 1.41µM* | 2.0% | -2.8% | .
COc1ccc(S(=O)(=O)N2CCCCC2)cc1NCC(=O)Nc1ccc(C)cc1 | 0.3% | 21.5% | 27.9% | 3.55µM* | 0.0% | .
O=C(O)Cc1cn(-c2ccccc2)nc1-c1ccc(Cl)cc1 | -1.1% | 44.7µM*! | 42.3% | -7.6% | -1.4% | .
CC(Oc1ccc(Cl)cc1Cl)c1nc(-c2ccc(NC(=O)c3cccnc3)cc2)no1 (stereo not drawn) | 12.2% | ? | ? | ? | 0.9% | 19.8%
CC(=O)Nc1cccc(/C(C)=N/NC(=S)NC(C)C)c1 | -0.3% | 2.6% | 7.94µM* | ? | -0.5% | -2.3%
Cc1cc(-c2ccccc2)nc(N/N=C/c2ccc(O)cc2)n1 | 10.5% | . | . | . | . | .
Cc1ccccc1-c1coc2cc(O)ccc2c1=O | -1.7% | 18.6% | ? | 0.5%[0.365 µM] | -2.3% | 28.2µM*
COC(=O)Cc1ccc(NC(=S)NCCSc2ccc(C)cc2)cc1 | -0.4% | -4.5% | ? | 0.7%[10 µM] | 10.0% | -3.5%
CSc1nn(Cc2ccc(F)cc2)c(N(C(C)=O)C(C)=O)c1S(=O)(=O)c1ccccc1 | 7.2% | . | . | . | -1.8% | -1.9%
COc1ccc(/C(N)=N/OC(=O)c2cccc([N+](=O)[O-])c2C)cc1 | 2.9% | 3.5% | -9.3% | 5.0%[10 µM] | 1.1% | -4.4%
SMILES | PINK1 expr mod | Sfp PPTase inh | RORgamma inh | VP16 counter | Epigenetic derep | ClpP mod
Nc1c(C(=O)Nc2ccc(S(=O)(=O)N3CCCC3)cc2)sc2nc3cc4c(cc3cc12)CCC4 | ? | -17.7% | -16.4% | -14.3% | 3.55µM* | 25.1µM*
CCCn1c(SCC(=O)Nc2cc(S(=O)(=O)N3CCOCC3)ccc2OC)n[nH]c1=O | 7.0% | 39.8µM* | 14.7%[10 µM] | -1.1% | -1.1% | 3.2%
O=[N+]([O-])c1cccc(/C([O-])=C(/C(=S)Nc2cccc3ccccc23)[n+]2ccccc2)c1 | -0.5% | 35.5µM* | 10µM* | ? | -1.0% | .
c1ccc2c(c1)ncn2Cc1nnc2sc(-c3ccncc3)nn12 | 1.0%[38.3 µM] | 15.8µM* | ? | 2.2% | -0.9% | -0.3%
COc1cccc(/C=N/Nc2cc(N3CCOCC3)ncn2)c1O | -1.4% | 6.6% | 11.2µM* | 11.2µM* | . | .
CN(c1ccccc1)S(=O)(=O)c1ccc(NC(=O)c2cc(=O)c3ccccc3o2)cc1 | -0.7% | . | . | . | -1.9% | 0.7%
Cc1cccn2c(=O)c3cc(C(=O)Nc4ccc(Cl)c(Cl)c4)sc3nc12 | 2.9% | . | . | . | -0.9% | -1.9%
Cc1ccc(-n2cccc2C(=O)NS(=O)(=O)c2ccc(C)cc2)cc1 | 2.8% | -9.2% | 17.6% | 3.8% | -1.0% | 1.9%
Cc1ccc(Cl)cc1N1CCN(C(=O)c2cn(C3CCCCC3)c(=O)c3c2c2ccccc2n3C)CC1 | 0.8% | . | . | . | 3.1% | -15.7%
Cc1ccc(S(=O)(=O)N(C)c2ccc(OCc3cccc(C)c3)cc2)cc1 | 0.6% | 10.4% | 7.0% | -16.8% | . | 22.4µM*
CCCCC[n+]1ccn(C2=C([O-])c3ccccc3C(=O)/C2=N\S(=O)(=O)c2ccc(Cl)cc2)c1 | 0.1% | 15.0% | -24.6% | 3.5% | 2.0% | 2.0%
CS(=O)(=O)/C(C#N)=C\c1cnc(S(=O)(=O)c2ccccc2)s1 | . | 3.55µM* | 10µM* | 7.94µM* | . | .
COc1ccc(C(=O)NCC(=O)N/N=C/c2cn(C)c3ccccc23)cc1OC | 0.4% | 12.9% | 3.0% | -5.5% | . | -0.7%
COc1ccc(S(=O)(=O)Nc2ccc(O)c(Sc3ncn[nH]3)c2)cc1 | . | -6.2% | -7.0% | 6.2% | -0.8% | 0.0%
CCN1CCC2(CC1)C(C#N)=C(N)Oc1c2sc2nc(C)cc(C)c12 | 2.5% | 50.1µM* | 26.7% | -8.8% | -4.6% | -2.3%
C/C(=N/NC(=O)c1nnn(-c2nonc2N)c1COc1ccccc1)c1ccccc1Cl | 0.8% | 11.3% | 22.4µM* | ? | . | 1.1%
CC(C)(C)c1ccc(S(=O)(=O)N2CCN(c3nc(-c4cccs4)nc4ccccc34)CC2)cc1 | 0.4% | . | . | . | . | ?
O=C(COC(=O)c1cc(S(=O)(=O)N2CCc3ccccc3C2)ccc1Cl)NCc1ccco1 | -1.4% | 44.7µM* | -2.9% | 21.1% | 1.3% | -4.9%
Oc1ccc(N=Cc2ccc(O)c(O)c2)cc1 | 0.7% | 44.7µM* | 4.47µM* | 10µM* | 16.0% | -3.5%
O=C(NNC(=S)NC1CCCCC1)c1ccc2c(c1)OCO2 | 6.1% | 10.7% | -32.7% | ? | 0.0% | 18.6%
COCCCn1c(SCc2cccc(Cl)c2)nc2c(sc3ccccc32)c1=O | -0.8% | . | . | . | -0.5% | -9.1%
